In PubChem BioAssay (NCATS):
Inconclusive results are not listed. Values without a mark were called inactive. The source made the active and inactive calls. Calls come from the whole dose curve; as a rule, active = well fitted cell-killing curve with a large enough effect; inconclusive = small, poorly fitted or top-dose-only effect; inactive = no such curve, though single readings can be large or run the other way. Non-standard residues stand in square brackets, D forms with d. Residues, ends and D or L forms follow the SMILES beside them. *: point of attachment. Nva = CCC[C@H](N)C(=O)O; Cbz = O=C(OCc1ccccc1)*

assay: qHTS of pediatric cancer cell lines to identify multiple opportunities for drug repurposing: Confirmatory screen for Rh41 cells (AID 1347123); details: Rh41 rhabdomyosarcoma cells, viability/cytotoxicity qHTS; series mostly up to 45.9 µM; activity change, negative = cytotoxic: at the top concentration;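 note: 48 h compound exposure; nearly all actives have a fitted effect of over 60% in size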;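 for activity change, negative = cytotoxic: plate controls were DMSO for no effect and bortezomib for full effect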
Procedure, shortened: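 Cells (500-1,000/well) rested 5 h, then received compounds for 48 h; metabolically active cells were measured by CellTiter-Glo luminescence. Final concentrations spanned up to 46 µM (MIPE, 11-point) or 0.59 nM-46 µM (NPC, 8-point) in primary screens, 11-point in follow-ups.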
Potency is the fitted concentration of half-maximal effect.

| Structure (SMILES) | Potency | activity change, negative = cytotoxic [%] |
| --- | --- | --- |
| Cc1ncc(-c2ccnc(Nc3ccc(S(C)(=O)=O)cc3)n2)n1C(C)C | 2.93 µM (active) |  |
| O=C(C=CC=Cc1ccc2c(c1)OCO2)N1CCCCC1 |  | -8.9 |
| C[C@H](NCc1ccc2c(c1)nc(NC(=O)c1ccc(-c3cn[nH]c3)s1)n2CCc1ccccc1)C(C)(C)C | 0.928 µM (active) |  |
| CCCCC(=O)O[C@]1(C(=O)CO)[C@@H](C)C[C@H]2[C@@H]3CCC4=CC(=O)C=C[C@]4(C)[C@@]3(F)[C@@H](O)C[C@@]21C |  | -19.9 |
| COC[C@H](NC(=O)c1cnc(C)s1)C(=O)N[C@@H](COC)C(=O)N[C@@H](Cc1ccccc1)C(=O)[C@@]1(C)CO1 | 0.0465 µM (active) |  |
| C[C@H]1[C@@H](OC(=O)CCC(=O)O)O[C@@H]2O[C@@]3(C)CC[C@@H]4[C@H](C)CC[C@@H]1[C@@]24OO3 | 5.85 µM (active) |  |
| Cn1cc(CNCC2CCN(c3ncc(C(=O)NO)cn3)CC2)c2ccccc21 | 0.0329 µM (active) |  |
| CC(C(C)N1CC(=O)NC(=O)C1)N1CC(=O)NC(=O)C1 (stereo not given) |  | -13 |
| CC[C@]12C=CCN3CC[C@@]4(c5cc([C@@]6(C(=O)OC)C[C@H]7C[C@@H](C(C)(F)F)CN(Cc8c6[nH]c6ccccc86)C7)c(OC)cc5N(C)[C@H]4[C@@](O)(C(=O)OC)[C@H]1OC(C)=O)[C@@H]32 | 3.69 µM (active) |  |
| Oc1cc(-c2nc(-c3ccccc3)[nH]c2-c2ccncc2)ccc1Cl | 16.5 µM (active) |  |
| CCOc1cc2ncc(C#N)c(Nc3ccc(OCc4ccccn4)c(Cl)c3)c2cc1NC(=O)C=CCN(C)C | 2.93 µM (active) |  |
| O=S(=O)(O)CCSSCCS(=O)(=O)O |  | 1.1 |
| CC(C)N1[N]C(=C2C=c3cc(O)ccc3=N2)c2c(N)ncnc21 | 0.522 µM (active) |  |
| COC(=O)[C@@H]1[C@H]2C[C@@H]3c4[nH]c5ccccc5c4CCN3C[C@@H]2CC[C@@H]1O |  | -7.57 |
| O=C1NC(=O)C(=Cc2ccc3nccc(-c4ccncc4)c3c2)S1 | 2.61 µM (active) |  |
| Oc1ccc(-c2ccc(-c3cc(Nc4cccc(CNC5CC5)c4)n[nH]3)cc2)c(O)c1 | 3.69 µM (active) |  |
| COc1cccc2c1C(=O)c1c(O)c3c(c(O)c1C2=O)C[C@@](O)(C(=O)CO)C[C@H]3O[C@H]1C[C@H](N)[C@H](O)[C@H](C)O1 | 0.928 µM (active) |  |
| CNC(=O)c1ccc(Nc2cc(Nc3ccccc3S(=O)(=O)C(C)C)c3cc[nH]c3n2)nc1 | 5.85 µM (active) |  |
| Cc1cnc(Nc2ccc(N3CCN(C)CC3)cc2)nc1Nc1cccc(S(=O)(=O)NC(C)(C)C)c1 | 3.29 µM (active) |  |
| O=C(O)C[C@H](O)C[C@H](O)C=Cc1c(C2CC2)nc2ccccc2c1-c1ccc(F)cc1 | 4.65 µM (active) |  |
| CCN(CC)CCNC(=O)c1c(C)[nH]c(C=C2C(=O)Nc3ccc(F)cc32)c1C | 7.59 µM (active) |  |
| C=CC(=O)Nc1cccc(Nc2nc(NC3CCC(N(C)C)CC3)nc3c2ncn3C(C)C)c1 (stereo not given) | 0.414 µM (active) |  |
| C=C1C(=CC=C2CCC[C@]3(C)[C@@H]([C@H](C)CCCC(C)(C)O)CC[C@@H]23)C[C@@H](O)C[C@@H]1O |  | -21.5 |
| CN[C@H]1[C@@H](O)[C@@H]2O[C@@H]3O[C@H](C)CC(=O)[C@]3(O)O[C@@H]2[C@@H](NC)[C@H]1O |  | 0 |
| CCC[C@@H](C=O)NC(=O)[C@H](CC(C)C)NC(=O)[C@H](CC(C)C)NC(=O)OCc1ccccc1 (Cbz-Leu-Leu-[Nva]-aldehyde) | 1.04 µM (active) |  |
| CC(C)(O)Cn1c(NC(=O)c2ccc(-c3cn[nH]c3)s2)nc2cc(CN3CCOCC3)ccc21 | 0.585 µM (active) |  |
| COc1cccc2c1C(=O)c1c(O)c3c(c(O)c1C2=O)C[C@@](O)(C(=O)CO)C[C@@H]3O[C@H]1C[C@H](N)[C@@H](O)[C@H](C)O1 | 0.293 µM (active) |  |
| CC[C@@]1([C@@H]2O[C@@H]([C@H]3O[C@@](O)(CO)[C@H](C)C[C@H]3C)C[C@H]2C)CC[C@H]([C@]2(C)CC[C@]3(C[C@H](O)[C@@H](C)[C@@H]([C@@H](C)[C@@H](OC)[C@H](C)C(=O)O)O3)O2)O1 | 0.91 µM (active) |  |
| COc1ccc(C=Cc2cc(OC)c(OC)c(OC)c2)cc1NC(=O)[C@H](N)CO | 0.104 µM (active) |  |
| C[C@@]12C(=O)OC(=O)[C@@]1(C)C1CCC2O1 | 1.85 µM (active) |  |
